Assay outcomes from PubChem BioAssay.
Only some compounds are listed: those with a hit (about 2.2% of all), similar ones and a draw of the others.
Nrf2 inh: blocks Nrf2 signaling; A549 ARE-Fluc reporter, luciferase luminescence, 18-24 h; Potency, µM (top dose mostly 46 µM), inactives show at the highest dose activity change, negative = inhibition, actives largely listed as inhibitors; hit rate 2.1% among 360,000; further: on the % scale 0 is the no-effect control and ±100 the full control effect; nearly all actives have a fitted effect of over 60% in size
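Concentration-response testing used A549 ARE_Fluc cells at 5000 cells/well. Following an 18-24 h compound incubation, viability was read by fluorescence (Ex 405/Em 525) and luciferase output by luminescence.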
Pin1 inhibitor: human Pin1 inhibition; Q13526; hit rate 0.009% among 390,000; Pin1 FP peptide displacement, HiFluor488, 10 min; Potency, µM (highest dose often 115 µM), for inactives: at the top dose activity, negative = inhibition, actives largely listed as inhibitors; active means well fitted inhibition curve with a large enough effect in the polarisation, with a control signal flat, not every such curve was filed as active; inconclusive means small, poorly fitted or top-dose-only effect, or effect the other way, or a change in a side signal; inactive means no such curve, though single readings can be large or run the other way; the % refers to the polarisation; further: on the % scale 0 is the no-effect control and ±100 the full control effect
Target sequence (Q13526 whole entry, looked up): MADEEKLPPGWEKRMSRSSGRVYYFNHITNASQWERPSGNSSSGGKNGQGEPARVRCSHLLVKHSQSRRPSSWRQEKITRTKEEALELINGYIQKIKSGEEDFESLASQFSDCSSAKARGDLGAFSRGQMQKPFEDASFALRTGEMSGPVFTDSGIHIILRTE
Nrf2 ARE act: activators of Nrf2 (ARE) signaling | hit rate 0.31% among 410,000 | AREc32 ARE-luciferase reporter (MCF7-derived line), luminescence, 24 h | Potency, µM (top dose mostly 46.1 µM), for the others: at the top dose activation, actives largely listed as activators; further: % of control where 0% means no effect; nearly all actives have a fitted effect of over 65% in size
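AREc32 cells carrying an ARE-driven firefly luciferase, 1000 cells/well in OPTI-MEM with 5% FBS, dosed after overnight attachment and incubated 24 hr at 37 deg C. Steady-Glo luminescence read after 30 min at RT.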
A549 viability: counter-screen for Nrf2 inhibitors: cytotoxicity in A549 cells. A549 ARE-Fluc cells, CellTiter-Fluor viability, 18-24 h. hit rate 0.16% among 390,000. Potency, µM (doses to about 46 µM), for inactives: at the highest dose activity change, negative = cytotoxicity, most hits filed as inhibitors. AID 504648; further: on the % scale 0 is the no-effect control and ±100 the full control effect
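A549 ARE-Fluc cells in 5% FBS OPTI-MEM, 5000 cells/well, rested 2 h then exposed to compounds in concentration-response for 18-24 h at 37 °C. Viability by CellTiter-Fluor fluorescence (Ex 405/Em 525) after 30 min; luciferase luminescence (BugLite, 15 min, RT) read afterwards.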
* = called active by the depositor; ! = a repeat was not active; [ ] = another dose, or the depositor's remark. Unless noted, the call rests on the fitted dose curve; in most records, active means well fitted curve in the direction sought with a large enough effect; inconclusive means small, poorly fitted or top-dose-only effect, or another doubt; inactive means no such curve, though single readings can be large; an effect the other way counts as inactive or inconclusive. Potency means the concentration at half of the fitted maximal effect.

CN(C)c1cccc(C(=O)OC(C(=O)Nc2ccc([N+](=O)[O-])cc2Br)c2ccccc2)c1 (stereo not given) was read as Nrf2 inh -13%, Pin1 inhibitor 12%, Nrf2 ARE act -1% and A549 viability -8%.
For N/C(=N\OC(=O)c1cccs1)c1ccccc1 the results were Nrf2 inh inconclusive, Pin1 inhibitor 3%, Nrf2 ARE act 10µM* and A549 viability 5%.
Screening Cc1nn(Cc2ccc(Cl)cc2)c(C)c1NC(=O)c1noc2c1CCc1ccccc1-2 returned Nrf2 inh 16µM*, Pin1 inhibitor 7%, Nrf2 ARE act 0% and A549 viability inconclusive.
COc1ccc(NS(=O)(=O)c2ccccc2)cc1NS(=O)(=O)c1ccccc1 was read as Nrf2 inh -2%, Pin1 inhibitor -9% and A549 viability -5%.
For Cc1ccc(S(=O)c2ccc([N+](=O)[O-])c3nonc23)cc1 (stereo not given) the results were Nrf2 ARE act 18µM*.
Screening COc1ccc(/C=N/NC(=O)c2ccco2)cc1Cn1nc(C)cc1C returned Nrf2 inh -6%, Pin1 inhibitor 30%, Nrf2 ARE act 11% and A549 viability 1%.
For C/C(=N\Nc1ccc2nncn2n1)c1ccc(Cl)s1 the results were Nrf2 inh -5%, Pin1 inhibitor -8%, Nrf2 ARE act 7.9µM* and A549 viability 0%.
COc1cccc(C2C(C(=O)Nc3ccccc3OC)=C(C)Nc3nc(-c4ccco4)nn32)c1 (stereo not given) was read as Nrf2 inh -16%, Pin1 inhibitor -2%, Nrf2 ARE act 9% and A549 viability -13%.
Screening CN1CCOc2cc(S(=O)(=O)N3CCN(c4nc(-c5cccs5)nc5ccccc45)CC3)ccc21 returned Nrf2 inh 2%, Pin1 inhibitor -4% and A549 viability 3%.
For Cn1cccc1/C=N/NC(=O)Cc1cccc2ccccc12 the results were Nrf2 inh 18µM*, Pin1 inhibitor 1%, Nrf2 ARE act 0% and A549 viability -2%.
`NC(=O)c1c(NC(=O)CN2CCN(S(=O)(=O)c3ccccc3)CC2)sc2c1CCC2` gave Nrf2 inh 18µM*, Pin1 inhibitor inconclusive, Nrf2 ARE act -1% and A549 viability inconclusive.
Screening CC1CCc2c(cc(-c3ccccc3)n2-c2ccc(C(=O)NC(C)C)cc2)C1 (stereo not given) returned Nrf2 inh inconclusive, Pin1 inhibitor -2%, Nrf2 ARE act 2.8µM* and A549 viability inconclusive.
`O=C(OCC#CCSc1nnc(-c2cccc3ccccc23)o1)c1ccc(Cl)c(C(F)(F)F)c1` gave Nrf2 inh 2%, Pin1 inhibitor 0% and A549 viability 2%.
For COc1cc(/C=N/NC(=O)c2c(-c3c(Cl)cccc3Cl)noc2C)ccc1OCC(N)=O the results were Nrf2 inh 11%, Pin1 inhibitor -5%, Nrf2 ARE act 4% and A549 viability -2%.
`CC(=O)N1c2ccc(S(=O)(=O)NCCc3ccc(Cl)cc3)cc2CC1C` (stereo not given) gave Nrf2 inh -3%, Pin1 inhibitor -1%, Nrf2 ARE act 2% and A549 viability -7%.
For N#Cc1c(-c2ccco2)cc(-c2ccccc2)[nH]c1=O the results were Nrf2 inh -54%, Pin1 inhibitor inconclusive, Nrf2 ARE act 2.5µM* and A549 viability 1%.
`COc1cc2c(cc1OC)C(COc1ccc3c(C)cc(=O)oc3c1)N(C(=O)c1cccc(C)c1)CC2` (stereo not given) gave Nrf2 inh -12%[9.27 µM], Pin1 inhibitor 0%, Nrf2 ARE act 1% and A549 viability 8%.
Screening CCOC(=O)c1cccc(NC(=O)CSc2nc3ccccc3c(=O)n2CC)c1 returned Nrf2 inh inconclusive, Pin1 inhibitor -4%, Nrf2 ARE act 0% and A549 viability -3%.
`Cc1ccc(S(=O)(=O)NCc2ccc(N3CCN(C(=O)OC(C)(C)C)CC3)cc2)cc1` gave Nrf2 inh 26µM*, Pin1 inhibitor 0%, Nrf2 ARE act 0% and A549 viability -10%.
Screening Cc1cccc(C)c1-n1nnnc1C1c2ccccc2C(=O)N1CCc1ccccc1F (stereo not given) returned Nrf2 ARE act 13µM*.
For NCCCn1c(C(=O)c2cc(Cl)c(N)c(Cl)c2)c2ccc([N+](=O)[O-])cc2[n+]1[O-] the results were Nrf2 inh 157%, Pin1 inhibitor 5%, Nrf2 ARE act inconclusive and A549 viability 18µM*.
Screening Cc1ccc(NC(=O)c2ccc(-n3cncn3)c([N+](=O)[O-])c2)cc1F returned Nrf2 inh -7%, Pin1 inhibitor -2%, Nrf2 ARE act 0% and A549 viability -1%.
